Data from PubChem BioAssay AID624351 (Southern Research Specialized Biocontainment Screening …, 2012).
Out of some 2,400 compounds screened, about 1,400 (58%) were called active. The set was probably picked from earlier hits. The list shows a part of the results. Unmarked numbers belong to inactive results.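 The calls were made as follows: active = inhibition of 30% or more at any tested dose; inconclusive = primary hits over the limit that were never retested; inactive = the rest.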

Assay: coupled detection enzyme interference, dose response, artefact control for MgcRacGAP inhibitor project, biochemical, coupled enzyme counter-screen (AID 624351);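 also: signal is the ADP detection kit reading of free GDP without any GAP enzyme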;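 as to inhibition: 0% = median positive control wells and 100% = median negative control wells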
Details: ADP Hunter coupled enzyme counter-screen, fluorescence, no MgcRacGAP; series mostly up to 80 µM; inhibition: at the top concentration
With `Cc1ccc(/C=C/C(=O)Nc2ccc([N+](=O)[O-])c(NC(=O)/C=C/c3ccc(C)o3)c2)o1` the “inhibition” value was -7.16%.
For `CCOC(=O)C1=C(C)Nc2ccc(C)cc2S1`, the IC50 was 79 µM (active).
In the case of `Nc1ccc2nc(-c3ccccc3)[nH]c2c1`, the IC50 is reported as 31.9 µM (active).
For `COc1cc(CN2CCC(C(=O)NC3CCCC3)CC2)ccc1O`, the “inhibition” value was 15.2%.
For `COCCn1c(=S)[nH]c2sc3c(c2c1=O)CCCC3`, the IC50 was 34.3 µM (active).
For `O=C(Cc1ccc(Cl)cc1)N/N=C/c1ccc(O)c(O)c1`, the IC50 was 19.4 µM (active).
With `CCOc1cc(/C=C2\SC(=O)N=C2N)ccc1O` the IC50 was 14.3 µM (active).
In the case of `O=C(NC(=S)Nc1cccc2c(O)cccc12)c1ccco1`, the IC50 is reported as 42.5 µM (active).
With `CCN(CC)c1ccc(/C=N\NC(N)=O)cc1` the IC50 was 53.8 µM (active).
For `O=c1oc(-c2ccc(O)c(O)c2)cc2cccc(O)c12`, the IC50 was 20.7 µM (active).
For `CC(=O)C1=C(S(=O)(=O)c2ccc(C)cc2)CS(=O)(=O)C1`, the “inhibition” value was 6.22%.
In the case of `S=c1[nH]nc(-c2ccco2)n1/N=C/c1ccc(Cl)cc1`, the IC50 is reported as 51.2 µM (active).
In the case of `CCCCn1c(SCC(=O)c2ccc(O)c(O)c2)nc2ccsc2c1=O`, the IC50 is reported as 45.9 µM (active).
For `CC(C)NCC#CCOc1ccc(Cl)cc1`, the “inhibition” value was 15.6%.
For `CCCc1nc2ccccc2c(=O)n1/N=C/c1ccc(O)c(O)c1`, the IC50 was 41.7 µM (active).
In the case of `O=C(CNCc1ccccn1)Nc1cc(C(F)(F)F)ccc1N1CCOCC1`, the “inhibition” value is reported as 15.5%.
For `CC(=O)N1CCN(c2ccc(NCc3ccc(C(C)C)cc3)cc2)CC1`, the IC50 was 8.85 µM (active).
In the case of `CN(c1ccc(O)cc1)c1nc(-c2ccccc2)cs1`, the IC50 is reported as 53.7 µM (active).
In the case of `O=[N+]([O-])c1cccc(CN2CCN(Cc3ccco3)CC2)c1`, the “inhibition” value is reported as 20.7%.
In the case of `COc1cc(N)c2ncccc2c1OC`, the IC50 is reported as 63.8 µM (active).
For `CCOc1cc(/C=N/Nc2nc(=O)[nH]nc2C)ccc1O`, the IC50 was 43.9 µM (active).
In the case of `Cc1nc(Cc2nnc(SCC(=O)N3CCN(c4ccc(O)cc4)CC3)o2)cs1`, the IC50 is reported as 30.6 µM (active).
With `Oc1ccc(CCc2ccccn2)cc1` the IC50 was 44.9 µM (active).
For `O=C(CCC(=O)Nc1ccc(F)cc1)N/N=C/c1ccc(O)cc1`, the IC50 was 71.3 µM (active).
In the case of `C=CCN=c1scc(C)n1/N=C/c1ccc(O)c(O)c1`, the IC50 is reported as 15.4 µM (active).
For `CCCCN(C)C(=O)C1CCN(Cc2ccc(OCc3ccccc3)cc2)CC1`, the “inhibition” value was 18.4%.
In the case of `CC(=O)NN1C(=O)/C(=C/c2ccc(Br)o2)SC1=S`, the “inhibition” value is reported as -2.96%.
With `COc1ccc(CN2CCN(Cc3ccccc3F)CC2)c(OC)c1` the “inhibition” value was 27.5%.
In the case of `Nc1ccc(N2CCN(c3ccc(Cl)c(Cl)c3)CC2)cc1`, the IC50 is reported as 20.5 µM (active).
For `Nn1c(=S)[nH]c2sc3c(c2c1=O)CCCC3`, the IC50 was 67.3 µM (active).
In the case of `CCC(C)N1CCN(C(=O)c2cccs2)CC1` (stereo not given), the “inhibition” value is reported as 11.1%.
For `O=C(O)c1ccc2c(c1)[C@@H]1C=CC[C@@H]1[C@H](c1ccccn1)N2`, the “inhibition” value was 0.72%.
For `O=c1oc2ccccc2cc1-c1csc(Nc2ccc(O)cc2)n1`, the IC50 was 58 µM (active).
In the case of `O=c1c(-c2ccccc2)c[nH]n1-c1cccc([N+](=O)[O-])c1`, the IC50 is reported as 41.6 µM (active).
With `COc1cc(C(C)=NNC(=O)c2ccncc2)ccc1O` the IC50 was 36.8 µM (active).
With `COc1cc(/C=N/Nc2ccc(C(=O)O)cc2)ccc1O` the IC50 was 36.1 µM (active).
For `Nc1cc2c(cc1N)-c1ccccc1C2`, the IC50 was 55.6 µM (active).
With `S=c1[nH]nc(-c2cccnc2)n1/N=C/c1cccs1` the IC50 was 42.7 µM (active).
With `CC1(C)OC(C)(C)/C(=C/Nc2ccc(O)cc2)C1=O` the IC50 was 22.2 µM (active).
With `Oc1ccc(C2=Nn3c(nnc3-c3ccco3)SC2)cc1O` the IC50 was 14.2 µM (active).
With `COc1cc(/C=C/C(=O)OCc2cn3cc(Cl)ccc3n2)ccc1O` the IC50 was 36.2 µM (active).
With `COc1ccc(OCC(O)CN2CCCC2)cc1` (stereo not given) the “inhibition” value was 9.45%.
In the case of `CN(C)CCCn1c(SCc2ccc(Cl)cc2)nnc1-c1ccncc1`, the “inhibition” value is reported as 13%.
In the case of `CCOc1ccc2nc(NC(=O)CS(=O)(=O)c3ccccc3)sc2c1`, the “inhibition” value is reported as 4.87%.
With `C=CCn1c(SCC(=O)c2ccc(O)c(O)c2)nnc1-c1cccc(OC)c1` the IC50 was 68 µM (active).
With `O=C(CNCC1CCCO1)Nc1ccc(N2CCCCCC2)cc1` (stereo not given) the “inhibition” value was 29.8%.
With `O=[N+]([O-])c1cccc(S(=O)(=O)N/N=C/c2ccc(O)cc2)c1` the IC50 was 45.2 µM (active).
With `O=C(Cc1coc2cc(O)ccc12)NNC(=O)c1cccs1` the IC50 was 33.8 µM (active).
For `O=C1C=CC(=O)c2c(O)c(N3CCN(CCO)CC3)c(Cl)c(O)c21`, the “inhibition” value was 5.58%.
With `Cc1ccc(N2C(N)=C(C#N)C3(C(=O)N(C)c4ccccc43)C3=C2CC(C)(C)CC3=O)cc1Cl` (stereo not given) the “inhibition” value was 1.04%.
For `CCOC(=O)N/N=C/c1ccc(N(CC)CC)cc1O`, the IC50 was 81.2 µM (active).
With `COc1cc(/C=N/n2c(C)nc3ccccc3c2=O)ccc1O` the IC50 was 43.1 µM (active).
For `COc1cc(/C=N/NC(=O)C(C)n2nnc3ccccc32)ccc1O` (stereo not given), the IC50 was 23.6 µM (active).
In the case of `COc1cc(CN2CCC(C(=O)NC3CCCC3)CC2)cc(Br)c1O`, the “inhibition” value is reported as 7.21%.
For `C=CCN1C(=O)CSC1=Nc1ccc(O)cc1`, the IC50 was 28.9 µM (active).
For `COc1cccc(CN2CCN(Cc3cc(OC)c(OC)c(OC)c3)CC2)c1OC`, the “inhibition” value was 19.4%.
In the case of `c1ccc(OCCCN2CCCC2)cc1`, the “inhibition” value is reported as 19.4%.
With `Cn1c(=O)c2ccccc2n2c(=S)[nH]nc12` the IC50 was 13.2 µM (active).
In the case of `COc1cc(/C=C/C(=O)OCC(=O)NC(=O)NC(C)C)ccc1O`, the IC50 is reported as 42.8 µM (active).
For `OC1CNc2c(ccc3ccccc23)C1` (stereo not given), the IC50 was 16.5 µM (active).
In the case of `CC[N+](CC)(CC)CCCCOc1ccc2c(c1)C(=O)c1cc(OCCCC[N+](CC)(CC)CC)ccc1-2`, the “inhibition” value is reported as 8.56%.
For `COc1cc(/C(C)=N/N2CCN(c3ccccc3OC)CC2)ccc1O`, the “inhibition” value was 25.9%.
For `Cc1nc(S/C(=C\c2ccc(-c3ccc(C(=O)O)c(Cl)c3)o2)C(=O)O)n[nH]1`, the “inhibition” value was 8.4%.
For `COc1ccc2c(c1)-c1c(ssc1=S)C(C)(C)N2`, the IC50 was 33.6 µM (active).
For `CN(c1ccc(O)cc1)c1nc(-c2cccnc2)cs1`, the IC50 was 19.9 µM (active).
For `O=C(/C=C/c1ccc([N+](=O)[O-])cc1)/C=C/c1ccco1`, the “inhibition” value was -25.6%.
For `COc1ccc(CN2CCN(Cc3ccco3)CC2)cc1OC`, the “inhibition” value was 25.7%.
For `CC(=O)N1CCN(CC(O)COc2ccc(Br)cc2)CC1` (stereo not given), the “inhibition” value was 15.8%.
With `CCOC(=O)C1=C(C)NC(=O)CC1c1cc2c(cc1[N+](=O)[O-])OCO2` (stereo not given) the IC50 was 64.2 µM (active).
For `CCC(=Nc1ccc(N)cc1)C1=C(O)C(C(=O)OC)C(C)(C)CC1=O` (stereo not given), the IC50 was 7.76 µM (active).
With `CCc1ccc(NC(=O)CNCc2ccc(OC)c(OC)c2)cc1` the “inhibition” value was 17.8%.
With `COc1cc(CN2CCN(C(=O)CC(C)C)CC2)cc(OC)c1O` the “inhibition” value was 22.5%.
In the case of `CSc1nc(=S)c2[nH]c(=S)[nH]c2[nH]1`, the “inhibition” value is reported as 13.2%.
With `Cc1cc(C)n(CCC(=O)N/N=C/c2ccc(O)cc2)n1` the IC50 was 74.1 µM (active).
For `COc1cc(CNc2ccc(N3CCOCC3)cc2)cc(Br)c1OC`, the IC50 was 12.5 µM (active).
With `COc1cccc(OCC(O)CN2CCN(C)CC2)c1` (stereo not given) the “inhibition” value was 25.3%.
For `Cc1cccc(N2C(S)=C(C#N)C(=O)NC2c2cccs2)c1` (stereo not given), the “inhibition” value was 6.48%.
In the case of `CC(=O)C1=C(O)C(=O)N(c2ccc(O)cc2)C1c1ccccc1[N+](=O)[O-]` (stereo not given), the “inhibition” value is reported as 22.4%.
For `Nc1cc(SCc2ccc([N+](=O)[O-])cc2)ncn1`, the “inhibition” value was -2%.
For `Clc1cc(Cl)c(OCCCCn2cncn2)c(Cl)c1`, the “inhibition” value was 12.8%.
In the case of `Nc1cccc2c(O)cc(S(=O)(=O)O)cc12`, the “inhibition” value is reported as 15.9%.
In the case of `COc1ccc(CN2CCN(CCSc3ccc(C)cc3)CC2)c(OC)c1OC`, the “inhibition” value is reported as 26.8%.
In the case of `COC(=O)c1c(NC(=O)CCNCc2ccco2)sc2c1CCC2`, the “inhibition” value is reported as 18.9%.
For `CCN(CC)CCOC(=O)c1ccc(N/C=C(/C#N)c2nc(-c3ccc4c(c3)OCO4)cs2)cc1`, the “inhibition” value was 5.24%.
For `O=C1NN(c2ccc(Br)cc2)C(=O)/C1=C\c1ccc(O)cc1O`, the “inhibition” value was 29.1%.
In the case of `O=C(c1cccs1)N1CCN(Cc2ccncc2)CC1`, the “inhibition” value is reported as 21.7%.
In the case of `O=C1N/C(=C\c2ccc(O)cc2)C(O)=C1C=NCc1ccccc1`, the IC50 is reported as 16 µM (active).
For `O=C(CSc1cn[nH]n1)Nc1cccc(C(=O)O)c1`, the “inhibition” value was 4.45%.
With `Cc1cc2[nH]c3c4ccccc4nc(C)c3c2cc1C` the “inhibition” value was 15.7%.
In the case of `COc1cc(-c2nc3ccccc3s2)ccc1O`, the IC50 is reported as 18.2 µM (active).
With `COc1cc(/C=C/C(=O)OCC(=O)NCc2ccc(F)cc2)ccc1O` the IC50 was 40 µM (active).
In the case of `O=C(Sc1n[nH]c(=O)[nH]c1=O)c1ccccc1`, the “inhibition” value is reported as -1.01%.
With `O=C(/C(=C/c1ccccc1)n1cncn1)c1ccc(Cl)cc1Cl` the “inhibition” value was -3.68%.
For `COc1cc(/C=N/NC(=S)NC2CC3CCC2C3)ccc1O` (stereo not given), the IC50 was 55.3 µM (active).
For `COc1ccc(C(=O)/C=C(\C)Nc2ccc(NC(C)=O)cc2)cc1`, the “inhibition” value was 14.6%.
In the case of `O=C(CN1CCN(c2ccc(O)cc2)CC1)NC(=O)NCc1ccco1`, the IC50 is reported as 54.7 µM (active).
For `COc1ccccc1NC(=O)NNC(=O)c1ccc2ccccc2c1O`, the “inhibition” value was 8.21%.
With `COc1ccc(NC(=S)NNS(=O)(=O)c2ccc3ccccc3c2)c(OC)c1` the “inhibition” value was 22.1%.
For `O=C(Nc1cc(Br)c(O)c(Br)c1)c1cccc(NC(=O)c2ccco2)c1`, the IC50 was 81.3 µM (active).
In the case of `O=C1CC(c2ccccc2)CC(O)=C1C=Nc1ccc(O)cc1` (stereo not given), the IC50 is reported as 28.9 µM (active).
In the case of `OCCN1CCN(C(=S)Nc2cccc(C(F)(F)F)c2)CC1`, the “inhibition” value is reported as 18.4%.
In the case of `COc1ccccc1NS(=O)(=O)c1cc(N)ccc1N1CCCC1`, the IC50 is reported as 75.2 µM (active).
For `CN(C)CCCN1c2ccc(O)cc2Sc2ccc(Cl)cc21`, the IC50 was 13.1 µM (active).
In the case of `O=C(c1ccccc1F)N1CCN(Cc2ccc3c(c2)OCO3)CC1`, the “inhibition” value is reported as 15.9%.
With `CN(C)c1ccc(N=c2sc3ccccc3n2C)cc1` the IC50 was 26.7 µM (active).
For `COc1cccc(CNc2ccc(N3CCCCC3)cc2)c1OC`, the IC50 was 4.01 µM (active).
With `COCCCNCCCCOc1c(Cl)cc(C)cc1Br` the “inhibition” value was 18.9%.
With `CC1CN(CCCCOc2ccc(Cl)c3ccccc23)CC(C)O1` (stereo not given) the “inhibition” value was 11.3%.
For `CN1C(=O)/C(=C/C=C2\SCCN2C)N(C)C1=S`, the IC50 was 26.6 µM (active).
For `CCN(CC)CCOc1ccc2c(c1)C(=NNC(=O)c1ccccn1)c1cc(OCCN(CC)CC)ccc1-2`, the “inhibition” value was 25.5%.
